Several values for one entry are separate records, joined by “and”; a condition that tells them apart may be missing. Identical values can stand only once. About 83,000 compounds went through this panel and 20% of them were active in at least one assay; those are over-represented in the sample as a whole.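 Growth was measured after 48 h exposure to one concentration of compound in 96-well plates. Values under 10 count as active.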 Values without a mark were called inactive. Activity calls are given as the source filed them.
Assays:
Assay in all cases: NCI-60 one-dose screen, 48 h (100 = growth as untreated, 0 = no growth, -100 = all killed)
Conditions in all cases: 10 µM unless noted
SR leukemia = tested on: SR leukemia
RPMI-8226 leukemia = tested on: RPMI-8226 leukemia
OVCAR-8 ovarian = tested on: OVCAR-8 ovarian
OVCAR-5 ovarian = tested on: OVCAR-5 ovarian
OVCAR-4 ovarian = tested on: OVCAR-4 ovarian
IGROV1 ovarian = tested on: IGROV1 ovarian
OVCAR-3 ovarian = tested on: OVCAR-3 ovarian
HS 578T breast = tested on: HS 578T breast
SK-OV-3 ovarian = tested on: SK-OV-3 ovarian
NCI/ADR-RES ovarian = tested on: NCI/ADR-RES ovarian

Compound	growth (SR leukemia)	growth (RPMI-8226 leukemia)	growth (OVCAR-8 ovarian)	growth (OVCAR-5 ovarian)	growth (OVCAR-4 ovarian)	growth (IGROV1 ovarian)	growth (OVCAR-3 ovarian)	growth (HS 578T breast)	growth (SK-OV-3 ovarian)	growth (NCI/ADR-RES ovarian)
O=C1c2ccccc2C(=O)c2sc(Nc3cccc(Cl)c3)nc21	2.67% (active)	2.31% (active)	1.49% (active)	-67.4% (active)	-9.21% (active)	0.883% (active)	-34.3% (active)	-8.09% (active)		
NC(=S)N/N=C/c1ccc(Cl)s1	95.6%	100%	106%	111%	109%	106%	105%	103%	109%	108%
O=C1c2ccccc2C(=O)N1c1ccccc1	85.7%	119%	98.6%	107%	105%	105%		119%	99.1%	105%
Nc1ncnc2c1ncn2C1OC(CO)C(O)C1O (stereo not given)	98.7% and 21% and 87.3%	101% and 77.5% and 112%	93.5% and 56% and 105%	122% and 127%	123% and 83.8% and 91.7%	109% and 104%		125% and 77.9%	104% and 100%	110% and 72%
O=Nc1ccccc1N=O	63.8%	86.7%	89.4%	105%	88.9%	91.1%	118%	84.2%		81.2%
CC1OC2CC(=O)OC2C2=C1C(=O)c1c(O)cccc1C2=O (stereo not given)	-30% (active)	-9.64% (active)	-14.7% (active)	-75.2% (active)	-98.5% (active)		-97.9% (active)	5.97% (active)	21%	-6.77% (active)
CCC(CCCN(CC)CCc1ccccc1)OC(=O)c1cc(OC)c(OC)c(OC)c1 (stereo not given)	78.7%	85%	92.2%	84.8%	82.6%	78.1%	92.2%	81.3%		83.3%
CC(=O)C(=Cc1ccc(C=C(C(C)=O)C(C)=O)cc1)C(C)=O	6.26% (active)	2.05% (active)	2.83% (active)	27.1%	30.4%	48.6%	-16.2% (active)	64.7%		7.49% (active)
CNC(=O)N/N=C/c1ccc([N+](=O)[O-])o1	82.8%	83.6%	96.5%	110%	108%	98.1%		98.1%	109%	108%
CC(=Nc1ccc(N(C)C)cc1)c1ccccc1	32.6%	7.42% (active)	25.7%	106%	69.9%	58.8%	25.3%	74.2%		74.7%
N#CSCC(=O)c1ccc(Cl)cc1	69.9%	45.6%	63.7%	22.5%	63.5%			70.5%	66.7%	-16.4% (active)
CN(C)c1ccc(N=Nc2cccc3ccccc23)cc1	111%	72.5%	94.8%	107%	81.4%	67.2%	84.3%	95%		102%
N#CC1C(=O)SC2c3ccccc3C(=O)c3ccccc3C12 (stereo not given)	90.1%	94.6%	99%	105%	99.1%	110%	109%	96.2%		
C[n+]1c(/C=C/c2ccc([N+](=O)[O-])cc2)ccc2ccccc21	82.7%	102%	91.3%	112%	105%	104%		99.7%	109%	102%
Cc1ccc2nc(C[n+]3ccc4ccccc4c3)ccc2c1	62.8%	30.5%	57.8%	79.7%	43.8%	59.7%		90.8%	70%	104%
CN(C)c1ccc(C(=C2C=CC(=[N+](C)C)C=C2)c2ccc(N(C)C)cc2)cc1 (tested in a mixture with another compound)		-52.6% (active)	-23.2% (active)	-66.9% (active)	-40.1% (active)	-63.8% (active)	-93.5% (active)	-1.97% (active)	-81.1% (active)	-4.74% (active)
CCC(=O)Sc1ccccc1C(=O)Nc1ccc(Cl)cc1	26.3%	35%	78.8%	110%	44.5%	71.2%		54.5%		
Nc1nc(N)c2c(ccc3c2ccn3Cc2cccc([N+](=O)[O-])c2)n1	110%	19.4%	-54.4% (active)	-96.9% (active)	-79.2% (active)	-90% (active)	-93.9% (active)	-58.2% (active)		22.5%
Oc1c(Br)c(Br)c(O)c(Br)c1Br		104%	102%	129%	68.7%	115%	5.11% (active)	144%	156%	102%
O=C1C=CC(=O)N1C1c2ccccc2-c2ccccc21		90.7%	99.8%	109%	110%	99.4%	35.4%	102%	96.5%	100%
Cc1c2ccccc2c(C)c2c1ccc1ccccc12	63.8%	84.3%	98.8%	95.6%	89.9%	81%	105%	98%		106%
O=C(Nc1ccc(F)cc1)ON=C1CCCCC1		93.9% [100 µM]	106% [100 µM]	97.9% [100 µM]	99.1% [100 µM]	102% [100 µM]	108% [100 µM]	99% [100 µM]	129% [100 µM]	
Oc1c(Cl)cc(Cl)c2cccnc12		50.3% and 50.1%	41.2%	94.9%	50.1% and 45.7%	52.9%	68% and 15.3%	72.9% and 52%	86.5% and 65.8%	27.4% and 29.3%
Cc1ccnc(NC(c2ccccc2)c2ccc3cccnc3c2O)c1 (stereo not given)	10%	51.5%	28.1%	69.9%	20.6%	36.5%		66.9%		
CC(C)(C)CC(C)(C)c1ccc(OCCSC(=N)N)cc1		2.8% (active)	56.2%	79.3%	41.2%	77.1%	46.7%	91.4%	89.6%	71.7%
CN1c2ccccc2C(C)(C)C12C=Cc1cc(O)ccc1O2 (stereo not given)		-22.8% (active)	67.3%	82.5%	72.9%	-7.4% (active)	4.21% (active)	-7.66% (active)	71.4%	
CC(=O)Nc1cccc2cc(O)ccc12		120% and 112% and 106%	106% and 100% and 94.3%	94.7% and 93.2% and 113%	119% and 109% and 98.8%	97.2% and 123%	111% and 105% and 108%	132% and 101% and 98.5%	111% and 115% and 99.8%	104% and 113% and 110%

Reference: PubChem BioAssay (NCI)
